Shown are actives, neighbours in structure and some others; about 21% of the full set was active somewhere.
Shiga inhibitor: inhibitors of Shiga toxin in Vero cells. Vero cells, Shiga toxin protein synthesis inhibition reporter. inhibition, % at 38.7 µM. hit rate 9.2% among 290,000; in the data active = inhibition mostly above about 28%, no sharp cut-off; inactive = mostly below about 43%
CHX counter: counter-screen for Shiga toxin inhibitors: cycloheximide protein synthesis inhibition. AID 2314. hit rate 12% among 300,000. max response, %. cell reporter, cycloheximide protein synthesis inhibition counterscreen; in the data active = max response mostly above about 13%, no sharp cut-off; inactive = mostly below about 14%; note: read at 38.3 µM for the half of the compounds with a filed dose
Pf growth 96h: P. falciparum growth inhibition at 96 hours; hit rate 6.9% among 320,000; P. falciparum luciferase reporter growth, 96 h; AID 504834; Potency, µM (highest dose often 28.7 µM), actives largely listed as inhibitors
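P. falciparum expressing integrated firefly luciferase grown in erythrocytes (2% hematocrit, 0.05% parasitemia final) with compounds for 96 hours at 37 C, 5% CO2. Growth inhibition read as loss of luminescence after adding luciferase detection reagent.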
Pf growth 48h: P. falciparum growth inhibition at 48 hours (one generation); AID 504832; Potency, µM (titrated, usually from 28.7 µM), most hits filed as inhibitors; P. falciparum luciferase growth in erythrocytes, 48 h; hit rate 5.9% among 310,000
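Here the parasites carry a stable luciferase gene and grow inside erythrocytes in Albumax-based RPMI medium with compound for one erythrocytic cycle. Activity is scored as loss of luminescent signal.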
Large screens that a line does not name were inactive. Unless noted, calls come from the whole dose curve; as a rule, active = well fitted inhibition curve with a large enough effect; inconclusive = small, poorly fitted or top-dose-only effect, or another doubt; inactive = no such curve, though single readings can be large or run the other way.

O=C(Nc1ccc2oc(-c3ccccc3)nc2c1)c1cccs1	Shiga inhibitor 67, CHX counter 55
Cc1ccc(OC(C)C(=O)N(C)Cc2ccccc2)c([N+](=O)[O-])n1 (configuration not stated)	none
CCN(CC)C(=O)c1cccnc1	none (no result: Shiga inhibitor, CHX counter)
O=[N+]([O-])c1cc(-c2ccc([As](=O)(O)O)cc2)ccc1[As](=O)(O)O	Pf growth 96h inconclusive
CN(C)C(=O)[C@H]1C[C@H]1[C@@H](O)[C@H](CO)NC(=O)[C@H](Cc1ccccc1)NC(=O)OC(C)(C)C	none
Cc1[nH]c(C)c(S(=O)(=O)NCc2ccc(F)cc2)c1C(=O)N1CCCCC1	Pf growth 96h inconclusive
CC(C)Cc1cc(C(=O)NCCCN2CCOCC2)no1	Pf growth 96h inconclusive
CCN(CC)CCn1c2c(c(SCC(=O)Nc3ccc4c(c3)OCCO4)nc1=O)CCC2	Pf growth 96h 2.1µM, Pf growth 48h inconclusive (no result: Shiga inhibitor, CHX counter)
Cc1nnc(SCC(=O)Nc2nccs2)o1	Pf growth 96h 13.1µM, Pf growth 48h inconclusive
O=C(NNC(=O)c1ccc(NC(=O)C2CC2)cc1)c1ccc(F)cc1	none
Cc1[nH][nH]c(=O)c1C(c1c(C)[nH][nH]c1=O)c1cn(C)c2ccccc12	Pf growth 48h 10µM
Cc1ccccc1Cn1cc(S(=O)(=O)CC(=O)Nc2nccs2)c2ccccc21	Pf growth 48h 11.7µM
O=C(Nc1ccccc1C(=O)O)c1cccc(C(=O)Nc2ccccc2C(=O)O)c1	none (no result: Shiga inhibitor)
CC(C)(C)c1ccc(S(=O)(=O)NCC(=O)Nc2ccc(-c3nc4ccccc4s3)cc2)cc1	Shiga inhibitor 123, CHX counter 38 (no result: Pf growth 96h)
COc1ccc(C(CNC(=O)CCNC(=O)c2ccccc2OC)N2CCCC2)cc1 (configuration not stated)	Pf growth 96h 12µM, Pf growth 48h inconclusive (no result: Shiga inhibitor, CHX counter)
COc1cc2c3cc1Oc1c(OC)c(OC)cc4c1[C@@H](Cc1ccc(OC(=O)c5ccc([N+](=O)[O-])cc5)c(c1)Oc1ccc(cc1)C[C@@H]3N(C)CC2)N(C)CC4	none (no result: Pf growth 96h, Pf growth 48h)
Brc1ccccc1CNCCc1ccc2c(c1)OCO2	Pf growth 96h 11.7µM
COc1cccc(NC(=O)COC(=O)c2ccc(C)c(S(=O)(=O)N3CCCCC3)c2)c1	none (no result: Shiga inhibitor, CHX counter)
CC(C)NCc1nnc(-c2ccccc2Cl)o1	Shiga inhibitor 39, Pf growth 96h inconclusive
CCn1c(SCC(=O)Nc2nccs2)nnc1-c1cccnc1	CHX counter 31.2
Oc1ccccc1-c1nc2ccccc2nc1-c1ccccc1	Pf growth 96h inconclusive, Pf growth 48h 15µM
COc1ccc(C(C)=O)cc1CN1CC=C(c2ccccc2)CC1	Pf growth 96h inconclusive
COc1ccc(NC(=O)c2cc(C3CC3)on2)c(OC)c1	Shiga inhibitor 47, CHX counter 33
C=CC[N+]1(CC#Cc2ccccc2)CCCC1	Pf growth 48h inconclusive
O=C(Nc1ccc(C(=O)N2CCCC2)cc1)c1ccccc1F	Shiga inhibitor 66, CHX counter 36 (no result: Pf growth 96h)
CN1CCc2c(sc3nc(SCC(=O)N4CCCCC4)n(-c4ccccc4)c(=O)c23)C1	Pf growth 96h 3.3µM, Pf growth 48h 12µM
O=C(NC1CCCC1)C1CC(O)CN1C(=O)Nc1ccccc1 (configuration not stated)	none
Clc1ccc(C(c2nnnn2CCc2ccccc2)N2CCSCC2)cc1 (configuration not stated)	Pf growth 48h inconclusive
CCOC(=O)c1c(C)nc2cc(C)ccn12	none
Cc1ccc(N2CC(C(=O)OCC(=O)Nc3ccccc3C)CC2=O)cc1 (configuration not stated)	none (no result: Shiga inhibitor, CHX counter)
CC(Oc1ccccc1)C(=O)Nc1ccc(F)c(S(=O)(=O)N2CCOCC2)c1 (configuration not stated)	Pf growth 96h inconclusive (no result: Shiga inhibitor, CHX counter)
COc1ccc(C2CC(c3cccs3)=NN2C(=O)c2ccco2)cc1OC (configuration not stated)	Pf growth 96h 0.13µM, Pf growth 48h 0.26µM
CCOC(=O)c1cc2c(ccn2C)n1Cc1ccc(Cl)cc1	none
CCCNC(=O)c1c(N)n(-c2cc(OC)cc(OC)c2)c2nc3ccccc3nc12	Pf growth 96h 10.4µM, Pf growth 48h inconclusive
CCC(=O)NC(c1ccc(OC)cc1)c1cc(Cl)c2cccnc2c1O (configuration not stated)	none
Cc1cc(NC(=O)c2cc(CC(C)C)on2)no1	Shiga inhibitor 81, CHX counter 43
CC(C)CC1NC(=O)N(CC(=O)N2CCN(S(=O)(=O)c3ccccc3)CC2)C1=O (configuration not stated)	none
Cc1ccc(S(=O)(=O)N2CCCCC2)cc1NC(=O)COC(=O)c1ccc(=O)[nH]c1	Pf growth 96h inconclusive (no result: Shiga inhibitor, CHX counter)
Cc1ccc2c(c1)N(CC(=O)NCCc1ccccc1)C(=O)c1cccnc1O2	none
CCc1cccc2cc3c(N)c(C(=O)Nc4ccc(S(=O)(=O)N5CCCC5)cc4)sc3nc12	Pf growth 96h inconclusive, Pf growth 48h 12µM
COc1ccc(C(=O)NNC(=O)c2ccc(S(=O)(=O)N3CC(C)OC(C)C3)cc2)cc1 (configuration not stated)	Pf growth 96h 1.47µM
c1cc(CNCCc2ccc3c(c2)OCO3)ccn1	Pf growth 96h 11.7µM (no result: Shiga inhibitor)
COc1ccc(CCc2nnc(CCC(=O)NCCc3ncccc3C)o2)cc1	CHX counter 20.9
Cc1cccc(NC(=S)N2CCN(c3ccc(F)cc3)CC2)c1	none
O=C1NC(CCc2ccccc2)C(=O)N1CCOc1cccc(Br)c1 (configuration not stated)	none
N#C/C(=C/c1cccnc1)c1ccccc1	none (no result: Shiga inhibitor)
O=C(Nc1ccc(Cl)c(S(=O)(=O)N2CCOCC2)c1)c1cn2ccccc2n1	Pf growth 48h inconclusive
O=C(Cc1c(F)cccc1Cl)NC1=NCCS1	CHX counter 20.2
COc1ccc(NC(=O)Nc2ccccc2C(N)=O)cc1	CHX counter 26
CN(C)S(=O)(=O)c1cccc(NC(=O)c2cccc(S(=O)(=O)N3CCCCCC3)c2)c1	Pf growth 96h 4.7µM, Pf growth 48h 13µM (no result: Shiga inhibitor, CHX counter)
CC(=O)Nc1c(O)nc(SCC(=O)Nc2ccc(C(C)=O)cc2)[nH]c1=O	Shiga inhibitor 134, CHX counter 47
C#CC[N+](C)(C)CCCCCCCCCCCC	Pf growth 96h 0.37µM, Pf growth 48h 1.5µM
CCN1CCN(C2CC(=O)NC2=O)CC1 (configuration not stated)	Pf growth 96h 8.3µM
O=C(CSc1nc(-c2ccc(F)cc2)cc(C(F)(F)F)n1)NCc1cccs1	Pf growth 96h 3.3µM
O=C(CCC(=O)Nc1ccc(F)cc1)N/N=C/c1cc([N+](=O)[O-])ccc1O	Pf growth 48h inconclusive
Cc1cc(C)c2c(CC(=O)NC(C)C)coc2c1	none
COc1ccc(NC(=O)CCOc2ccccc2C)cc1S(=O)(=O)N1CCCCC1	Pf growth 96h inconclusive, Pf growth 48h 11.7µM (no result: Shiga inhibitor, CHX counter)
COc1ccccc1[C@@]1(C)ON(c2ccccc2C(F)(F)F)C1=O	Pf growth 96h 1µM, Pf growth 48h 1.5µM (no result: Shiga inhibitor, CHX counter)
CC1=NN(C(=O)c2csc(C(C)C)c2)C(O)(C(F)(F)F)C1 (configuration not stated)	Pf growth 48h inconclusive
CC1CCC(NC(=O)CN2C(=O)c3cccnc3Oc3ccc(Cl)cc32)CC1 (configuration not stated)	CHX counter 16, Pf growth 48h inconclusive
O=C(O)CC/C(=N/NC(=O)CNC(=O)c1ccc2c(c1)OCCO2)c1ccccc1	none
CCc1noc(C)c1C(=O)Nc1ccc(F)c(F)c1	none (no result: Shiga inhibitor, CHX counter)
CC(C)[C@H](NC(=O)c1ccco1)C(=O)OCC(=O)N1CCc2ccccc21	Shiga inhibitor 73, CHX counter 14 (no result: Pf growth 96h)
O=c1c2cc(N3CCOCC3)ccc2[nH]c(=S)n1CCc1ccccc1	Pf growth 96h inconclusive, Pf growth 48h inconclusive
N#CC1=C(N)C(C#N)(C#N)[C@H](c2ccncc2)[C@H]2CN(C(=O)OCc3ccccc3)CC=C12	Pf growth 96h inconclusive, Pf growth 48h 10µM
